Measurements reported in PubChem BioAssay (NCATS).
Records with an inconclusive call do not appear. A call without a number means that no potency is given here. Calls of active or inactive are those of the source. The call rests on the fitted dose curve; in most records, active means well fitted inhibition curve with a large enough effect; inconclusive means small, poorly fitted or top-dose-only effect; inactive means flat fitted curve, though single readings scatter.

target: Calcium and integrin-binding protein 1 (Homo sapiens) (UniProt Q99828); assay: Primary qHTS for Identification of Calcium Integrin Binding Protein 1 (CIB1) Competitor (AID 1508620); settings: CIB1-GST / FITC-alphaIIb peptide fluorescence polarization; series mostly up to 114 µM;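 further: GST tagged CIB1 binding a fluorescein labelled alphaIIb integrin peptide tracer; top concentration of the series differs between compounds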
In short: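 Fluorescence polarization competition: CIB1-GST (1 uM final) preincubated with compound 15 min at room temperature, then FITC-labeled alphaIIb peptide (100 nM final) added for another 15 min. Polarization read at Ex 480/Em 540.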

Sequence of Calcium and integrin-binding protein 1 (Homo sapiens) (Q99828 whole entry, looked up): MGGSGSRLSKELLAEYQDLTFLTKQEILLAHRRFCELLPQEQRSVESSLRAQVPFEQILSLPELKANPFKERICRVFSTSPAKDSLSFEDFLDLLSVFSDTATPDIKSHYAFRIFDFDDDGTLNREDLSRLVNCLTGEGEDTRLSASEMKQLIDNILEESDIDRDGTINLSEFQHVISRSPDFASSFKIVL

Compound | Potency
COc1ccccc1NS(=O)(=O)c1ccc2c(c1)CCC(=O)N2 | inactive
Cc1ccc(OCCn2c(CCNC(=O)c3ccc4ccccc4c3)nc3ccccc32)cc1 | inactive
Cc1cc(C)n2ncc(C(=O)Nc3cccc(C(F)(F)F)c3)c2n1 | inactive
CC(=O)c1cccc(NC(=O)c2cnn3c(C)cc(C)nc23)c1 | inactive
Oc1ccc(-c2ccccc2F)c2cccnc12 | inactive
O=C1Nc2ccccc2/C1=C\c1ccc(C(=O)O)cc1 | inactive
N#Cc1nc(NC2CCCC2)c2ncn(-c3cc(F)cc(F)c3)c2n1 | inactive
Cc1cc(C)nc(NC(=S)N2CCN(c3ccc(C(F)(F)F)cc3C(F)(F)F)CC2)c1 | inactive
CC(C)(C)OC(=O)N1CCN(c2ccc(NCc3ccnc(-c4ccc(C#N)cc4)n3)cc2)CC1 | inactive
COc1ccc(C2c3c(nc(C)[nH]c3=O)Oc3ccc4ccccc4c32)cc1OC (centres undefined) | inactive
O=C(NCc1ccc(Cl)c(Cl)c1)Nc1nnc(-c2ccncc2)s1 | inactive
Cc1cc(C)nc(NC(=S)N2CCN(c3ccccn3)CC2)c1 | inactive
O=[S+]([O-])(/C=C/c1nc(Nc2cc(F)cc(F)c2)c2ncn(CC(F)F)c2n1)c1ccccc1 | inactive
COC(=O)c1c(-c2ccccc2)no[n+]1[O-] | inactive
CCNC(=O)c1ccc(-c2ccc3ncnc(NCC4CCCO4)c3c2)o1 (centres undefined) | inactive
COc1ccc(C(F)(F)F)cc1NC(=O)C(OC(=O)CNC(=O)c1ccccc1)c1ccccc1 (centres undefined) | inactive
Cc1ccc(OCCn2c(CCNC(=O)c3cccc(Br)c3)nc3ccccc32)cc1 | inactive
N=c1c2c(ccn1CCCc1ccccc1)Oc1ccc3ccccc3c1C2c1ccccc1 (centres undefined) | inactive
O=C(Nc1ncc(Cc2ccc(C(F)(F)F)cc2)s1)c1ccc(-c2cccnc2)o1 | inactive
COc1ccc(-c2ccc(=O)n(CC(=O)NCCc3ccccc3)n2)cc1 | inactive

Compound | Potency
Cc1cc2c(s1)c1cnn(Cc3cccc(F)c3)c(=O)c1n2C | inactive
COc1ccccc1/C=C/C(=O)NCCc1nc2ccccc2n1CCOc1ccc(C)cc1 | inactive
COc1cccc(CNc2ccc(S(=O)(=O)Nc3nc4c(C)cccc4s3)cc2)c1O | inactive
N#Cc1ncc(C(=O)OCC(=O)NC2C3CC4CC(C3)CC2C4)cn1 (centres undefined) | inactive
CNc1cccc(S(=O)(=O)N2CCCN(S(=O)(=O)c3ccc4c(c3)OCCO4)CC2)c1 | inactive
c1nc(NCC2CCCC2)c2cc(-c3ccc4c(c3)OCO4)ccc2n1 | inactive
CC1=C(C(=O)Nc2ccccc2)C(c2ccccc2Cl)N=C(Nc2nc3ccccc3o2)N1 (centres undefined) | inactive
Cc1cc(C)nc(NC(=S)N2CCN(c3cccc(Cl)c3Cl)CC2)c1 | inactive
O=C1CCCC2=C1C(c1[nH]ncc1Cl)NC(=NCc1ccco1)N2 (centres undefined) | inactive
CCOC(=O)C1CCN(C(=O)C2(NC(=O)Nc3ccccc3Cl)CC2)CC1 | inactive
Cc1cccc(C)c1SC1=NS(=O)(=O)c2ccccc21 | inactive
CCCCc1ccc(-c2ccc(=O)n(CC(=O)NCCc3ccccc3)n2)cc1 | inactive
O=C1c2ccccc2NC(c2ccc(-c3ccccc3F)o2)N1O (centres undefined) | inactive
Cc1cc(N[S+](=O)([O-])c2ccc(NC(=O)Cc3nc4ccc(Cl)cc4[nH]3)cc2)no1 | inactive
COc1ccccc1C1N=C(Nc2nc3ccccc3o2)NC2=C1C(=O)CCC2 (centres undefined) | inactive
Cn1ccc2cc(-c3ccc4ncnc(NCc5ccc6c(c5)OCO6)c4c3)ccc21 | inactive
COc1ccc(C2Nc3cccc(OC)c3C(=O)N2Cc2ccccc2)cc1COc1ccc(NC(C)=O)cc1 (centres undefined) | inactive
CCOC(=O)c1[nH]c2c(c1C)C(=O)CCC2 | inactive
NC(=O)C1CCN(c2nc(-c3cccc4ccccc34)cs2)CC1 | inactive
